Reference: article PMC4336329 (PLoS ONE, 2015)
In all, about 310,000 compounds went through this assay and about 14,000 (4.5%) showed an effect of 50% or more. The effect is printed as a negative number. The list comes from a sample in which strong results are over-represented; it also holds similar structures and randomly drawn compounds.

These molecules were tested against human ether-à-go-go-related gene (hERG) potassium channel (human, UniProt Q12809) (assay: primary screen, population patch clamp on CHO cells stably expressing hERG; higher = less effect of the substance).
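Also: peak tail current of the secondary pulse compared with the same well before compound.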

human ether-à-go-go-related gene (hERG) potassium channel, sequence (Q12809 whole entry, looked up): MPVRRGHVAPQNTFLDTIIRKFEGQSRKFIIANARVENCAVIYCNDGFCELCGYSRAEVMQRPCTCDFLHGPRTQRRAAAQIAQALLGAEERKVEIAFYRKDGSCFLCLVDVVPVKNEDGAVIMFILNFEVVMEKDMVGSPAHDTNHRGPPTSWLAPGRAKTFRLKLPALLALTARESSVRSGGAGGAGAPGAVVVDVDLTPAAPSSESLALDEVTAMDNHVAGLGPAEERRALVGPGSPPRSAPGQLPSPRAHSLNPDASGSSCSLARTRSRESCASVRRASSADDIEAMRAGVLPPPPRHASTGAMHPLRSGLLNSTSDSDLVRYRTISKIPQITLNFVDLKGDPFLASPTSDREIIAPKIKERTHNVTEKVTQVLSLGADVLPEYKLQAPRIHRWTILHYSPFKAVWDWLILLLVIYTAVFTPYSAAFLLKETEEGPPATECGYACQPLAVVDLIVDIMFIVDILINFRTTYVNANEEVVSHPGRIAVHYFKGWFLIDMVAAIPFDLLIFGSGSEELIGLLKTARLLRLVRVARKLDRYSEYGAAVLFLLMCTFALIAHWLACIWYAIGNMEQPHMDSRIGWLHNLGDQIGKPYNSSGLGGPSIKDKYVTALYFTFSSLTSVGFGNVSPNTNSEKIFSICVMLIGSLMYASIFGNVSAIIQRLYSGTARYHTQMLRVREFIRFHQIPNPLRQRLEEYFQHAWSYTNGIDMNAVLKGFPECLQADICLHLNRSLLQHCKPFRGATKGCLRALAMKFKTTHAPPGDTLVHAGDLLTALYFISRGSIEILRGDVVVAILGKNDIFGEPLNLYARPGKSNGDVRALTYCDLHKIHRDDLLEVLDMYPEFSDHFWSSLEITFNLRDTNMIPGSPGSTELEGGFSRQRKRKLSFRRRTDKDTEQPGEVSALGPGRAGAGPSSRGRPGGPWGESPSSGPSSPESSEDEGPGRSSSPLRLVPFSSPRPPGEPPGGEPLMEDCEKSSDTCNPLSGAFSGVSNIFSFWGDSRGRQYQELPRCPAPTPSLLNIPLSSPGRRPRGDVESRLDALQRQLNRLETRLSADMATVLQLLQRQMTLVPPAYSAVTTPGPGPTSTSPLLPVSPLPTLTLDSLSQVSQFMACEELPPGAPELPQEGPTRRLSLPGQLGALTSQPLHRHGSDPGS

Compound	hERG current change (%, negative = inhibition) at 10uM
COc1ccc(CCNC(=O)c2cc(S(=O)(=O)N(C)C)ccc2N2CCCC2)cc1	4.26%
CCOc1ccc(/C=N/OCC(=O)NCc2cccs2)cc1	-11.6%
Cc1ccc(S(=O)(=O)N(C)C)cc1NC(=O)COC(=O)C1CC1	16.2%
O=C(O)CN1C(=O)Nc2ccc(Br)cc2C1c1ccccc1 (stereo not drawn)	-3.51%
COc1cc(Br)c(CN2CCCN(C)CC2)cc1OC	-0.597%
Cc1csc(NC(=O)CCC(=O)N(CC(=O)NC2CCCC2)c2ccccc2)n1	-3.43%
CC(C)CCNC(=O)c1ccc(NC(=O)C2=CSCCO2)cc1	4.36%
O=C(CSc1nc2ccccc2s1)N/N=C/c1ccccc1C(=O)O	30.5%
Cc1cc(=O)oc2cc(OC(C)C(=O)NC3CCCC3)ccc12 (stereo not drawn)	-33.4%
Cn1cc(C(=O)N2CCCC(Nc3ccc(F)cc3)C2)c2ccccc21 (stereo not drawn)	-21.1%
CCCNC(=O)C1CCN(c2ccc(S(=O)(=O)N3CCOCC3)cc2Cl)CC1	6.36%
Cc1cc(=O)oc2ccc(OC(=O)c3cccc(S(=O)(=O)N4CCOCC4)c3)cc12	-70.5%
COc1ccc(CNc2ncc(-c3ccc(F)cc3)n2C)cc1OC.O=C(O)C(=O)O	-65.2%
CCOc1ccccc1-n1nnnc1SCC(=O)NCc1ccco1	5.25%
Cc1cccc2sc(N3CCN(C(=O)C4COc5ccccc5O4)CC3)nc12 (stereo not drawn)	-31.3%
COc1ccc(NC(=S)Nc2ccccn2)cc1	13.5%
CC(C)N(N=Nc1ccc([N+](=O)[O-])cc1)C(C)C	8.18%
CCC(OCC(O)CN1CCN(CCN2C(=O)c3cccc4cccc(c34)C2=O)CC1)c1ccccc1.Cl (stereo not drawn)	-58.4%
O=C(Nc1ccc(N2CCN(C(=O)c3ccccc3)CC2)cc1)c1ccc(Br)o1	-75.9%
CC(=O)c1ccc(-c2nc3ccccc3n2C)o1	12.7%
CC(C1CCN(Cc2cn(C)nc2-c2cccc(Cl)c2)CC1)N1CCOCC1 (stereo not drawn)	-26.9%
CN(Cc1ccccc1)C(=O)c1ccccc1NC(=O)c1ccccc1	-12.7%
COc1cccc(C(=O)N(Cc2ccccc2)Cc2cc3cc4c(cc3[nH]c2=O)OCCO4)c1	-25.3%

Compound	hERG current change (%, negative = inhibition) at 10uM
Cc1cc(OCC(O)CN2CCc3ccccc3C2)ccc1Cl.Cl (stereo not drawn)	-53.4%
Fc1ccc(COc2cccc3cccnc23)cc1	-8.3%
CSc1nsc(SC)c1C(N)=O	10.6%
O=C(Nc1ccc(F)cc1)c1cc(S(=O)(=O)N2CCOCC2)cs1	-11%
CC(NC(=O)/C(C#N)=C/c1ccc(Cl)c([N+](=O)[O-])c1)c1ccccc1 (stereo not drawn)	4.7%
Cc1cc(Cl)ccc1OCCCC(=O)NNC(=O)c1ccncc1	-30.2%
COc1ccc(C(=O)Nc2ccc(SC(F)F)cc2)cc1	-2.14%
COc1ccc([C@H]2CC(=O)C=C(c3cccc4c3Oc3ccccc3S4)C2)cc1	-28.4%
Clc1ccc(CSc2nncn2-c2ccccn2)cc1	-28.7%
COc1ccc(-c2noc(CCC(=O)NCCCN3CCN(c4ccc(F)cc4)CC3)n2)cc1	-67.4%
O=S(=O)(NCCc1ccccc1)c1ccc(-n2cnnn2)cc1	-56.7%
O=C(NCc1ccc2c(c1)OCO2)c1ccc(CS(=O)(=O)c2cccc(C(F)(F)F)c2)o1	-24.2%
Cc1cc(C)c2nc(N(CCN(C)C)C(=O)c3ccc(S(=O)(=O)N(C)CC4CCCO4)cc3)sc2c1.Cl (stereo not drawn)	-43.6%
O=C(COc1ccccc1)Nc1nnc(-c2ccccc2Cl)o1	8.56%
Cc1ccc(S(=O)(=O)NCCC(=O)N2CCC(C(N)=O)CC2)cc1C	-6.54%
COc1ccc(CCN(C)C(=O)C2CCCN(Cc3ccc(OC)c(OC)c3)C2)cc1OC (stereo not drawn)	9.21%
OCCC1CN(Cc2cc3c(cc2Cl)OCO3)CCN1Cc1ccccc1 (stereo not drawn)	-45.3%
COc1ccc(/C=C/C(=O)Nc2nc(C)c(C(=O)N(C)C)s2)cc1	3.15%
OCC1(Cc2ccccc2C(F)(F)F)CCN(Cc2ccccc2)CC1	-41.3%
COc1ccc2sc(N(CCN(C)C)C(=O)c3ccc4ccccc4c3)nc2c1.Cl	-0.0157%
O=C(Nc1cccc(Cl)c1Cl)c1ccccc1OCC(=O)N1CCOCC1	-13.5%
CCOC(=O)C1(CCOc2ccccc2)CCN(Cc2cccc(-n3cccn3)c2)CC1	-79.3%
